SUMO Mot1 rescue: yeast Mot1-301 growth rescue at high temperature, primary screen, SUMOylation pathway inhibitor project, S. cerevisiae, ATP luminescence, 38.5C; S. cerevisiae Mot1-301 growth rescue; percent above DMSO median, 100 means doubled; growth rescue, % at 18.8 µM; 320,000 compounds, 1% hits; AID 2716, 2010;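 active means every valid replicate shows activation above 250% relative to neutral control wells; inactive means the rest, any valid replicate at or below 250%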;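 further: OY570 slx delta 5 strain wells were the positive control but not used for scaling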
CHT block: inhibitors of human choline transporter CHT; 310,000 compounds, 0.86% hits; CHT-expressing cells, membrane potential dye, choline response; hits give low values; High affinity choline transporter 1 (Homo sapiens), Q9GZV3; AID 488975, 2010; B-score at 10 µM;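 active means B-score over 3 SD under the library average, and starting fluorescence ratio not unusually high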;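 further: choline stimulus applied at its EC90 after an EC20 pre-addition; B-score computed on integrated fluorescence ratio after choline addition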
Target sequence (Q9GZV3 whole entry, looked up): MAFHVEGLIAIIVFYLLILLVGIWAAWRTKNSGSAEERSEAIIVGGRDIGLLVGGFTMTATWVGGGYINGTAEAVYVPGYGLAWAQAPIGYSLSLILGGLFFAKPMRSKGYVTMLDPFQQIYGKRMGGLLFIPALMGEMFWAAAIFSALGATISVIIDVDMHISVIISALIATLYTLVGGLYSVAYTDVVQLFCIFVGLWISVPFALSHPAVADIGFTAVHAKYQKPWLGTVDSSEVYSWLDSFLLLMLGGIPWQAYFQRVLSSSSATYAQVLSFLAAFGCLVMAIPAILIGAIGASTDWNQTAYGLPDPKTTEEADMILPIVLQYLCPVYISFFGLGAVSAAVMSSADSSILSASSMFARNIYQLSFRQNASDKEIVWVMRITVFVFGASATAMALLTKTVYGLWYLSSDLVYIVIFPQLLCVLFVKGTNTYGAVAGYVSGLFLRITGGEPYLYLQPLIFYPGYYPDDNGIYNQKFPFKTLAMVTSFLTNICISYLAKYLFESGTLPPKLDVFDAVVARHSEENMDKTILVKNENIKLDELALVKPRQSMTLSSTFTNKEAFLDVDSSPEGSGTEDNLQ
MEKK2wt PB1 HTS: modulators of MEK5 binding to wildtype MEKK2, primary screen, biochemical, multiplex bead flow cytometry, Alexa488-MEK5; Mitogen-activated protein kinase kinase kinase 2 (Homo sapiens), Q9Y2U5; Alexa488-MEK5 binding to MEKK2 WT; actives lie on both sides; binding response (% of control), % at 10 µM; 290,000 compounds, 1.1% hits; AID 1531, 2009; in the data active means binding response below about 67% or above about 130%
CHT PAM: CHT positive allosteric modulators, primary screen, cell-based, membrane potential dye, choline EC20; CHT-expressing cells; hits give high values; LV-AA mutant CHT in HEK293 cells; B-score at 10 µM; 310,000 compounds, 0.49% hits; AID 488977, 2010;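 active means initial fluorescence not abnormally high and integrated response B-score, plate-corrected, over 3 SD above library mean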
MEKK2mut PB1 HTS: MEK5 binding signal on mutant MEKK2 PB1, primary screen, biochemical, multiplex bead flow cytometry, Alexa488-MEK5. 290,000 compounds, 0.35% hits. Alexa488-MEK5 binding to MEKK2 mutant. percent response, % at 10 µM; in the data active means percent response above about 24%, passing the limit was not always enough
MEKK3 PB1 HTS: modulators of MEKK3-MEK5 PB1 binding, primary screen, biochemical, wildtype MEKK3, multiplex bead flow cytometry, Alexa488-MEK5 | Mitogen-activated protein kinase kinase kinase 3 (Homo sapiens), Q99759 | bead-based flow cytometry, Alexa488-MEK5 binding to MEKK3; actives lie on both sides; 0 = blocked by unlabeled MEK5, 100 = vehicle | binding response (% of control), % at 10 µM | 290,000 compounds, 1.4% hits;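 active means binding response more than 3 SD above or below the average of its plate-row segment, actives on both sides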;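 further: Alexa488 bead fluorescence after subtracting the streptavidin-only scavenger bead signal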
CHT inh conf: CHT inhibitors, confirmation, cell-based, membrane potential dye, duplicate; shares compounds with CHT block; CHT-expressing cells, choline membrane potential dye; LV-to-AA substituted CHT, HEK293 cells; CHT activity remaining % of control (hits give low values), % at 10 µM; 2,400 compounds, 70% hits;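 active means choline transporter activity left, mean of duplicates at 10 µM, below buffer-only control mean minus 3 SD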;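 further: depolarization triggered by choline at its EC90 following an EC20 pre-addition; 0% = hemicholinium-3 full block and 100% = buffer-only control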
HEK293 CHT ctr: membrane potential effects in parental HEK293, counter-screen for CHT inhibitor project, cell-based, membrane potential dye. shares compounds with CHT block. choline response; active = decrease or increase beyond buffer ±3SD. membrane potential ratio readout (active if shifted either direction beyond buffer ±3SD; no single direction) at 10 µM. 2,400 compounds, 4% hits. AID 493222, 2011;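 further: parental cells lack the transporter so any hit is non-specific; ratio is peak minus trough fluorescence over baseline after EC90 choline challenge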
The depositor's hits bear a star; i = inactive; . = no result given. Most compounds without a hit are left out; they make up all but 4.1% or so of the library.

SMILES	SUMO Mot1 rescue	CHT block	MEKK2wt PB1 HTS	CHT PAM	MEKK2mut PB1 HTS	MEKK3 PB1 HTS	CHT inh conf	HEK293 CHT ctr
Cc1ccc(-c2csc3ncnc(-n4cnc5ccccc54)c23)cc1	-8	-7.5*	91	i	6	99	24%*	i
N#C/C(=C\Nc1ccc2c(c1)OCCO2)c1nc(-c2ccccc2)cs1	5	i	97	i	-2	98	.	.
CC(=O)N(C)c1ccc(OCC(O)CN(c2ccccc2C)S(=O)(=O)c2ccc(C)cc2)cc1 (configuration not stated)	1	-18*	95	i	4	93	-11%*	i
CCN(CC)CCNC(=O)c1cn(CC)c2ccc(S(=O)(=O)N3CCc4ccccc4C3)cc2c1=O	0	-8.1*	116	i	8	107	28%*	i
O=C(O)c1[nH]c2ccc(Cl)cc2c1CC(=O)N1CCN(c2ccccc2)CC1	33	-7.6*	98	i	-1	102	36%*	i
COc1ccc(CSCC(=O)N/N=C/c2ccc(OCC(=O)NCc3ccco3)cc2)cc1	3	i	101	i	10	101	.	.
CCCCC(CC)C(=O)NCc1ccccc1OC (configuration not stated)	5	-5.6*	103	i	0	105	i	i
COc1ccc(NC(=O)CSc2nc3nc(-c4cccs4)cc(C(F)(F)F)c3c(=O)[nH]2)c(OC)c1	-34	i	100	i	0	106	.	.
CCN1CCN(c2cc(C)c3cc(NC(=S)N4CCN(c5ccc(F)cc5)CC4)ccc3n2)CC1	383	i	130	i	15	113	.	.
c1coc(Cn2c(-c3ccco3)nc3ccccc32)c1	-5	-8*	103	i	-3	101	i	-11*
COC(=O)C(C)NC(=O)CNS(=O)(=O)c1ccc(F)cc1 (configuration not stated)	44	i	98	i	-4	99	.	.
CC(C)(C)OC(=O)N1CCN(C(=O)c2[nH]cnc2C(=O)Nc2cccc(Cl)c2)CC1	-15	.	.	.	.	.	.	.
Cc1nnc(NN2CCOCC2)[nH]c1=O	500	i	101	i	-4	107	.	.
COC(=O)c1c(NC(C)=O)csc1C	19	i	95	i	-19	93	.	.
Cc1oc(-c2ccccc2)cc1C(=O)Nc1cccc(/C=C\C(=O)O)c1	-20	-8.9*	99	i	-2	100	61%*	i
CCc1sc(C(=O)Nc2cccnc2)cc1Br	-9	i	108	i	5	104	.	.
CCn1c(C)c(C(C)=O)c(N2CCN(c3ccccc3)CC2)nc1=S	7	i	102	i	4	101	.	.
Cc1occc1C(=O)NNS(=O)(=O)c1ccc([N+](=O)[O-])cc1	0	-5.1*	99	i	1	102	46%*	i
c1ccc(CCCCN2C(Nc3ccccc3)=NC[C@@H]2Cc2ccccc2)cc1	-2	-7.5*	.	i	.	.	32%*	i
CCOc1ccc(NCc2cccn2-c2nnc(N3CCC(C(=O)NCCCN4CCCCC4)CC3)s2)cc1	-5	i	125	i	10	101	.	.
O=C(c1c(O)c2ccccc2oc1=O)C1CCCCC1	27	-7.5*	101	i	-2	103	58%*	i
CN(CC(=O)Nc1ccc(N2CCOCC2)cc1)C(=O)CCc1cc(C(C)(C)C)c(O)c(C(C)(C)C)c1	-3	i	.	i	.	.	.	.
CCN(CC)CCCNC(=O)c1cn(CC)c2ccc(S(=O)(=O)N3CCc4ccccc4C3)cc2c1=O	-3	-12*	98	i	-2	95	15%*	i
CC1CCCN(C(=S)Nc2ccc(S(=O)(=O)N3CCCCC3)cc2)C1 (configuration not stated)	-16	-13*	99	i	5	104	i	i
CC(=O)c1ccc(N2CCN(c3ncccn3)CC2)c([N+](=O)[O-])c1	-24	i	89	i	-10	96	.	.
SMILES	SUMO Mot1 rescue	CHT block	MEKK2wt PB1 HTS	CHT PAM	MEKK2mut PB1 HTS	MEKK3 PB1 HTS	CHT inh conf	HEK293 CHT ctr
Cc1cc(C)n(-c2cccc(C(=O)O)c2)n1	8	i	81	i	-15	83	.	.
O=[N+]([O-])c1ccc(S(=O)(=O)N2CCN=C2SCc2cccnc2)cc1	-11	i	87	i	-13	103	.	.
CC1C(=O)N(c2ccc(S(=O)(=O)N(C)C)cc2)C1(/C=C/c1ccccc1)C(=O)NC1CCCC1 (configuration not stated)	-1	-6.8*	96	i	-4	96	i	i
Cc1ccc(C(=O)CSc2nnc(-c3ccco3)n2C)cc1	0	-5.4*	99	i	-3	98	69%*	i
O=C(NC1CCCC1)c1sc(=S)n2c1[nH]c(=O)c1ccccc12	-16	-5*	109	i	5	111	i	i
CCCCN1CC(=O)N2[C@H](c3ccc(Cl)cc3)[C@@H]3C(=O)N(CC)C(=O)[C@@H]3[C@]2(C)C1=O	-16	i	96	i	-8	101	.	.
C#CC[N+]1(CC#Cc2ccc(C)cc2)CCCCC1	12	-7*	111	i	0	102	43%*	i
CC(SCc1ccccc1)C(=O)N/N=C/c1ccc(OCC(=O)NCc2ccco2)cc1 (configuration not stated)	0	-8.1*	102	i	19	101	47%*	i
CCCCCCOC(=O)C(C#N)c1nc2ccccc2nc1N1CCOCC1 (configuration not stated)	23	i	98	i	0	98	.	.
CCOc1ccc(OCCCC(=O)N2CCN(S(=O)(=O)c3ccc(Cl)cc3)CC2)cc1	6	i	.	i	.	.	.	.

Screening data as filed in PubChem.
